# Results filed as inconclusive are left out. Entries that show only a call come without a potency. Activity calls are given as the source filed them. Unless noted, calls follow the shape of the dose curve; as a rule, active = well fitted curve in the direction sought with a large enough effect in the repeat runs; inconclusive = weak or mixed curves; inactive = no such curve, though single readings can be large; an effect the other way counts as inactive or inconclusive.
# How the values were obtained:
# [1] = A CellTox Green Cytotoxicity Assay to monitor cytotoxicity in HepG2 cells - 8 hour (AID 1224890); conditions: CellTox Green fluorescence; series mostly up to 76.8 µM; also: nearly all actives have a fitted effect of over 45% in size; also: potency is read from the fitted curve at half-maximal effect
# In short: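 Real-time, homogeneous cytotoxicity readout: dead-cell DNA staining by CellTox Green in HepG2 monolayers, fluorescence measured at timed intervals up to 40 h of continuous compound exposure.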
# [2] = qHTS assay to identify small molecule antagonists of the androgen receptor (AR) signaling pathway using the MDA cell line in the presence of 0.5 nM R1881 - cell viability counter screen (AID 1259242); conditions: MDA-kb2 viability, CellTiter-Fluor protease fluorescence, 16 h; series mostly up to 92.4 µM; also: nearly all actives have a fitted effect of over 45% in size
# In short: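 Cytotoxicity toward MDA-kb2 cells is measured by CellTiter-Fluor live-cell protease fluorescence after 16 hr compound exposure at 37C in the presence of 0.5 nM R1881 stimulator.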
# [3] = qHTS assay to identify small molecule HDAC inhibitors (AID 1259364); conditions: HCT-116 HDAC-Glo I/II luminescence, 2 h; series mostly up to 92.4 µM; also: nearly all actives have a fitted effect of over 45% in size; also: potency is read from the fitted curve at half-maximal effect
# In short: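 Homogeneous cell-based luminescent assay of endogenous class I/II HDAC activity; HCT-116 cells, 2 h compound exposure, 30 min HDAC-Glo development at RT.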
# [4] = qHTS assay to identify small molecule HDAC inhibitors - cell viability counter screen (AID 1259365); conditions: HCT-116 viability, CellTiter-Glo ATP luminescence, 2 h; series mostly up to 92.4 µM; also: nearly all actives have a fitted effect of over 50% in size
# In short: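 HCT-116 (wild type), 1,500 cells/well, overnight 37C/5% CO2; compound in DMSO 2hr; CellTiter-Glo 30min RT; luminescence read.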
# [5] = qHTS assay to identify small molecule agonists of the sonic hedgehog signaling (Shh) pathway - cell viability counter screen (AID 1259366); conditions: NIH/3T3 Gli1-Luc viability, CellTiter-Fluor, 24 h; series mostly up to 92.4 µM; also: nearly all actives have a fitted effect of over 50% in size
# In short: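 CellTiter-Fluor fluorescence read-out, 1 hr at 37C, added after 23hr compound exposure. Cells: 3T3 Gli1-Luc, an NIH/3T3 clone with stably integrated Gli1-Luc reporter, plated 4hr before compound.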
# [6] = qHTS assay to identify small molecule antagonists of the sonic hedgehog signaling (Shh) pathway - cell viability counter screen (AID 1259367); conditions: NIH/3T3 Gli1-Luc viability, CellTiter-Fluor, 24 h; series mostly up to 92.4 µM; also: nearly all actives have a fitted effect of over 55% in size
# In short: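 Seed 3T3 Gli1-Luc cells at 2,000 per well; incubate 4 hr; add compound in DMSO, then conditioned medium; incubate at 37C with 5% CO2; add CellTiter-Fluor after 23 hr; read fluorescence 1 hr later.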
# [7] = qHTS assay to identify small molecule agonists of the sonic hedgehog signaling (Shh) pathway (AID 1259368; calls by dose curve;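 also: NIH/3T3-derived 3T3Gli1-Luc cells carrying a stable Gli1-driven firefly luciferase reporter; nearly all actives have a fitted effect of over 15% in size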); conditions: NIH/3T3 Gli1-Luc reporter, luciferase, 24 h; series mostly up to 92.4 µM
# In short: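 Steps: seed 3T3 Gli1-Luc cells, incubate 4 hr at 37 C, pin-transfer compounds in DMSO alongside a positive control, incubate 24 hr, add luciferase detection reagent, wait 30 min at room temperature, read luminescence.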
# [8] = qHTS assay to identify small molecule agonists of the estrogen receptor beta (ER-beta) signaling pathway - cell viability counter screen (AID 1259380); conditions: ER-beta-bla HEK293T viability, CellTiter-Glo luminescence, 16 h; series mostly up to 92.4 µM; also: nearly all actives have a fitted effect of over 30% in size
# In short: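 Same-well viability counter screen. Cells: ER-beta-UAS-bla HEK293T, plated 6 hr before compound, in 2% charcoal-stripped FBS. Compound exposure 16 hr, 37C; viability by CellTiter-Glo luminescence after 30 min at room temperature.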
# [9] = qHTS assay to identify small molecule antagonists of the estrogen receptor beta (ER-beta) signaling pathway - cell viability counter screen (AID 1259382); conditions: ER-beta-UAS-bla HEK293T viability, CellTiter-Glo luminescence, 16 h; series mostly up to 92.4 µM; also: nearly all actives have a fitted effect of over 55% in size
# In short: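 Following a 6 hr plating period, HEK293T cells carrying a UAS-driven beta-lactamase reporter under ER-beta control received compounds and 1nM E2 (final). After 16 hr at 37C and 2 hr substrate loading, CellTiter-Glo luminescence indicated viability.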
# [10] = qHTS assay to identify small molecule antagonists of the sonic hedgehog signaling (Shh) pathway (AID 1259369; calls by dose curve; also: nearly all actives have a fitted effect of over 45% in size); conditions: NIH/3T3 Gli1-Luc reporter, Shh antagonist, luminescence 24 h; series mostly up to 92.4 µM
# In short: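 Inhibition of Shh signalling is measured as reduced Gli1-response-element firefly luciferase output in an NIH/3T3-derived stable reporter clone stimulated with conditioned medium for 24hr.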
# [11] = target: Estrogen receptor beta (Homo sapiens) (UniProt Q92731); assay: qHTS assay to identify small molecule agonists of the estrogen receptor beta (ER-beta) signaling pathway (AID 1259377; active = well fitted activation curve with a large enough effect in the signal ratio in the repeat runs, not every such curve was filed as active; the % refers to the signal ratio); conditions: ER-beta-UAS-bla HEK293T, beta-lactamase FRET ratio, 16 h; series mostly up to 92.4 µM
# Sequence of Estrogen receptor beta (Homo sapiens) (Q92731 whole entry, looked up): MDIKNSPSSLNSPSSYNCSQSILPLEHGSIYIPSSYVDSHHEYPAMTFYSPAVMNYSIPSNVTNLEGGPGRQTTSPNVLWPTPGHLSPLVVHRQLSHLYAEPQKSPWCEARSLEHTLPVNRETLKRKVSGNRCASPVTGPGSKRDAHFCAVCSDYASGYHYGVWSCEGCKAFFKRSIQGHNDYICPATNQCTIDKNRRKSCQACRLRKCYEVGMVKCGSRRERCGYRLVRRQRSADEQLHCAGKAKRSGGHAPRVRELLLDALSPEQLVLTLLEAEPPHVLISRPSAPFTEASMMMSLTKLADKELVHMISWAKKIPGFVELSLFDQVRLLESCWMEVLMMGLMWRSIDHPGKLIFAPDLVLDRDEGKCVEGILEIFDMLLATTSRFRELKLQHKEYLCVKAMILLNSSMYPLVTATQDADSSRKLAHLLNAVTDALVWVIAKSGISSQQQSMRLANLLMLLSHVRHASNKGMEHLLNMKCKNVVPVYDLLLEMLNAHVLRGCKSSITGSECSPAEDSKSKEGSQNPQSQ
# In short: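 Beta-lactamase reporter readout: fluorescence of LiveBLAzer B/G FRET substrate after 2 h at room temperature, following 16 h compound treatment of ER-beta-UAS-bla HEK293T cells at 37C in 2% charcoal-stripped FBS medium.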
# [12] = target: Estrogen receptor beta (Homo sapiens) (UniProt Q92731); assay: qHTS assay to identify small molecule antagonists of the estrogen receptor beta (ER-beta) signaling pathway (AID 1259378; active = well fitted inhibition curve with a large enough effect in the signal ratio in the repeat runs, not every such curve was filed as active; the % refers to the signal ratio); conditions: ER-beta-UAS-bla HEK293T, beta-lactamase FRET ratio, 16 h; series mostly up to 92.4 µM
# In short: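 ER-beta-UAS-bla HEK293T cells in 2% charcoal-stripped FBS medium treated with compound plus 1nM final 17-beta-estradiol for 16 hr at 37C. Beta-lactamase reporter read by FRET substrate fluorescence after 2 hours at room temperature.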
# [13] = qHTS assay to identify small molecule agonists of the androgen receptor (AR) signaling pathway in the presence of an antagonist - cell viability counter screen (AID 1259379); conditions: MDA-kb2 viability, CellTiter-Fluor, 16 h; series mostly up to 92.4 µM;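 also: MDA-kb2 human breast cancer cells carrying an MMTV luciferase reporter; nearly all actives have a fitted effect of over 25% in size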
# In short: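 Fluorescence from CellTiter-Fluor, added after 15 hr and read 1 hr later, gave cell viability. Cells were MDA-kb2 exposed to compounds (15 concentrations) in the presence of 3.0uM nilutamide at 37C, 0% CO2.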
# [14] = qHTS assay to identify small molecule agonists or antagonists of the thyroid stimulating hormone receptor (TSHR) signaling pathway - wild type cell line counter screen (AID 1259384; calls by dose curve); conditions: HEK293 wild type, cAMP HTRF counter-screen; series mostly up to 92.4 µM
# In short: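 Wild-type Hek293 cells, 800/well, 18 h at 37C, then compound with Ro20-1724 for 30 min RT. cAMP by HTRF (cAMP-d2/anti-cAMP cryptate), 1 h RT, fluorescence read. 15 concentrations, triplicates.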
# [15] = target: Estrogen receptor (Homo sapiens) (UniProt P03372); assay: qHTS assay to identify small molecule antagonists of the estrogen receptor alpha (ER-alpha) signaling pathway using the BG1 cell line in the presence of 0.1 nM 17-beta-estradiol (AID 1259244); conditions: VM7Luc4E2 (BG1) ERE-luciferase, antagonist mode, 0.1 nM E2, 22 h; series mostly up to 92.4 µM; also: nearly all actives have a fitted effect of over 50% in size
# Sequence of Estrogen receptor (Homo sapiens) (P03372 whole entry, looked up): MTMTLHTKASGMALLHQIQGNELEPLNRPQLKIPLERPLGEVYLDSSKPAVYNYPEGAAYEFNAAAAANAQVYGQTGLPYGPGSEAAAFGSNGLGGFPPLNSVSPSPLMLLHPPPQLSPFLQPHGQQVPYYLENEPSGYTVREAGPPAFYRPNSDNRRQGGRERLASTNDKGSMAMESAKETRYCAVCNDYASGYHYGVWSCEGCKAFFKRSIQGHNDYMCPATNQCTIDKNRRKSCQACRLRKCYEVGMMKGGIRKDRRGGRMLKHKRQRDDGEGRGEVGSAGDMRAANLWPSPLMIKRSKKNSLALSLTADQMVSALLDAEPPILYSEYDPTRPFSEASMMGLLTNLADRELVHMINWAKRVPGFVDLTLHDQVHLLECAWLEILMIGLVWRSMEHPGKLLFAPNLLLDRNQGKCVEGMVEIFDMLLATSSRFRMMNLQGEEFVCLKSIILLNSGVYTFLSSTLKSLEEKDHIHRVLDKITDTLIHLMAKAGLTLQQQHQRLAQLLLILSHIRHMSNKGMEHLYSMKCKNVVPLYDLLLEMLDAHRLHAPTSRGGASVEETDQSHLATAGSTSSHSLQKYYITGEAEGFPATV
# In short: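 After 5 days in hormone-depleted medium (charcoal-stripped serum, no phenol red), VM7Luc4E2 cells were seeded, incubated 24 h, then co-treated with compound and 0.1 nM (final) estradiol for 22 h before luminescence detection.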
# [16] = target: Estrogen receptor (Homo sapiens) (UniProt P03372); assay: qHTS assay to identify small molecule agonists of the estrogen receptor alpha (ER-alpha) signaling pathway in the presence of an antagonist (AID 1259383; calls by dose curve; also: top concentration of the series differs between compounds; nearly all actives have a fitted effect of over 15% in size); conditions: VM7Luc4E2 cells, ERE-luciferase, +ICI-182,780, 22 h; series mostly up to 92.4 µM
# In short: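 Cells are hormone-deprived for 5 days (charcoal-stripped FBS, no phenol red), plated for 24hr, spiked with 10.0nM ICI-182,780, then dosed at 15 concentrations. After 22hr at 37C, ONE-Glo luminescence reports ERE-luciferase activity.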
# [17] = qHTS assay to identify small molecule antagonists of the estrogen receptor alpha (ER-alpha) signaling pathway using the BG1 cell line in the presence of 0.1 nM 17-beta-estradiol - cell viability counter screen (AID 1259241); conditions: VM7Luc4E2 (BG1) viability, CellTiter-Fluor protease, 22 h, 0.1 nM estradiol agonist added; series mostly up to 92.4 µM; also: nearly all actives have a fitted effect of over 40% in size
# In short: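 Live-cell protease activity (CellTiter-Fluor fluorescence, 30 min) was read in the same wells after VM7Luc4E2 cells had been exposed to compounds with 0.1 nM 17beta-estradiol for 22 hr at 37C.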
# [18] = target: Androgen receptor (Homo sapiens) (UniProt P10275); assay: qHTS assay to identify small molecule antagonists of the androgen receptor (AR) signaling pathway using the MDA cell line in the presence of 0.5 nM R1881 (AID 1259243); conditions: MDA-kb2 MMTV-luciferase, R1881 0.5 nM, 16 h; series mostly up to 92.4 µM; also: nearly all actives have a fitted effect of over 50% in size
# Sequence of Androgen receptor (Homo sapiens) (P10275 whole entry, looked up): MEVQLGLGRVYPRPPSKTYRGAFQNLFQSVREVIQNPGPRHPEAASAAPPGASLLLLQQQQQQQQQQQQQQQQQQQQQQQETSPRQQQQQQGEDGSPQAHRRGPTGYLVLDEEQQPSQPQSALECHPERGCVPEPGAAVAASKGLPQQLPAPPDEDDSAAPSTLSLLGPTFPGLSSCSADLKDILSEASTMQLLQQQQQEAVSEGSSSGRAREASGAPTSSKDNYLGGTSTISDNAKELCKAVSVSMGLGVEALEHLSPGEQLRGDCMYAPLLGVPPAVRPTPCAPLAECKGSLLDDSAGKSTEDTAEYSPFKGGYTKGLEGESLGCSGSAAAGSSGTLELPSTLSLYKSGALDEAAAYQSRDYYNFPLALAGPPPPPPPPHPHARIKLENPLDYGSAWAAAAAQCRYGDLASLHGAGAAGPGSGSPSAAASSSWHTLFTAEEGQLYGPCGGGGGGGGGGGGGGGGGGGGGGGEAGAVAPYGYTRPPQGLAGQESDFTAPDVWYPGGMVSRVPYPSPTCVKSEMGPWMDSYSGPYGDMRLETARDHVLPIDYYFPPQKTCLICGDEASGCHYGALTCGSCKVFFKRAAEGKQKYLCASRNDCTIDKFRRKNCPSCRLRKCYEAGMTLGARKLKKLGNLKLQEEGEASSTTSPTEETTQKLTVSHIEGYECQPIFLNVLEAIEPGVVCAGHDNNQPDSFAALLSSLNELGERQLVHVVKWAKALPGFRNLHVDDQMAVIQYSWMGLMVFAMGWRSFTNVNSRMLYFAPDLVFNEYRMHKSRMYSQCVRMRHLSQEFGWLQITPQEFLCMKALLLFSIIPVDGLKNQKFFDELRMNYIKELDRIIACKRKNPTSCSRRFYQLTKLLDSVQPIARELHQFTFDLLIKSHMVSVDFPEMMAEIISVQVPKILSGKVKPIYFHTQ
# In short: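 Steps: seed MDA-kb2 cells, incubate 5 hr at 37C; pin-transfer compounds in DMSO; add R1881 to 0.5 nM final; incubate 16 hr; add ONE-Glo, wait 30 min at room temperature; read luminescence.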
# [19] = target: Androgen receptor (Homo sapiens) (UniProt P10275); assay: qHTS assay to identify small molecule agonists of the androgen receptor (AR) signaling pathway in the presence of an antagonist (AID 1259381; calls by dose curve; also: nearly all actives have a fitted effect of over 15% in size); conditions: MDA-kb2 MMTV-luciferase, AR agonist + nilutamide, 16 h; series mostly up to 92.4 µM
# In short: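 Cells are MDA-kb2 (human breast carcinoma, MMTV-luc, AR/GR responsive). Nilutamide is present at 3.0uM final throughout; compounds are added at 15 concentrations and incubated 16hr at 37C before ONE-Glo luminescence detection.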
SMILES,Potency [1],Potency [2],Potency [3],Potency [4],Potency [5],Potency [6],Potency [7],Potency [8],Potency [9],Potency [10],Potency [11],Potency [12],Potency [13],Potency [14],Potency [15],Potency [16],Potency [17],Potency [18],Potency [19]
O=C1c2ccccc2C(=O)c2c(O)ccc(O)c21,21.9 µM (active),inactive,inactive,inactive,inactive,inactive,inactive,inactive,inactive,,,,,,,,,,
CCCCCCCCCCCCCCCCCC(=O)OCC(CC)CCCC (stereo unspecified),inactive,inactive,inactive,inactive,inactive,inactive,inactive,inactive,inactive,inactive,inactive,inactive,inactive,inactive,,,,,
CNc1c2c(nn1C)CCCC2,inactive,inactive,,inactive,inactive,inactive,inactive,inactive,inactive,inactive,,inactive,inactive,inactive,inactive,inactive,,,
CS(=O)(=O)c1ccc([C@@H](C[C@H]2CCC(=O)C2)C(=O)Nc2cnccn2)cc1Cl,inactive,inactive,inactive,inactive,inactive,inactive,inactive,inactive,inactive,inactive,inactive,inactive,inactive,,,inactive,,,
CC(=O)OCCC(C)CC(C)(C)C (stereo unspecified),inactive,inactive,inactive,inactive,inactive,inactive,inactive,inactive,inactive,inactive,,,inactive,inactive,,inactive,,,
COC(OC)OC,inactive,inactive,inactive,inactive,inactive,inactive,inactive,inactive,inactive,inactive,inactive,inactive,inactive,inactive,,inactive,,,
N[C@@H](Cc1cc(I)c(O)c(I)c1)C(=O)O,inactive,inactive,,inactive,inactive,inactive,inactive,inactive,inactive,inactive,,,inactive,inactive,inactive,inactive,,,
Nc1nc(-c2ccc([N+](=O)[O-])cc2)cs1,inactive,,12.3 µM (active),inactive,inactive,inactive,inactive,inactive,inactive,,inactive,inactive,inactive,inactive,,,,,
CC(C)N(C)C,inactive,,inactive,inactive,inactive,inactive,inactive,inactive,inactive,inactive,,,inactive,inactive,inactive,inactive,,,
C=CC(=O)NC(C)C,inactive,inactive,,inactive,inactive,inactive,inactive,inactive,inactive,inactive,,,inactive,,inactive,inactive,,,
Cc1cn([C@H]2C[C@H](F)[C@@H](CO)O2)c(=O)[nH]c1=O,,inactive,inactive,inactive,inactive,inactive,inactive,inactive,inactive,inactive,inactive,inactive,inactive,,inactive,inactive,inactive,inactive,inactive

# Source: PubChem BioAssay (Tox21)
